This note sets out measurements from PubChem BioAssay AID624297 (National Center for Advancing Translational Sciences (NCATS), 2012).

Each structure is given as a SMILES string. About 6,200 (1.8%) of roughly 340,000 compounds were called active. A call without a number means that no potency is given here. About 10% were inconclusive and are not listed. Calls follow the shape of the dose curve; as a rule, active = well fitted activation curve with a large enough effect; inconclusive = small, poorly fitted or top-dose-only effect; inactive = no such curve, though single readings can be large or run the other way. This excerpt belongs to a sample that is enriched for actives.
Potency is read from the fitted curve at half-maximal effect.

A short description of the test: A quantitative high throughput screen for small molecules that induce DNA re-replication in SW480 colon adenocarcinoma cells. Also: nearly all actives have a fitted effect of over 55% in size. Particulars: Hoechst DNA content imaging, 48 h; series mostly up to 46.1 µM. A digest of the protocol:
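Readout is total intensity of Hoechst-stained nuclei, excited at 405 nm and collected at 500-530 nm. Compound treatment lasted 48 hr at 37 C in 5% CO2 before staining.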
For `CC[C@]1(C(=O)OC)[C@H]2C(=O)N(C)C(=O)[C@H]2[C@H]2CN(C)C(=NCc3ccccc3)N21`, the Potency result was “inactive”.
For the molecule `COC(=O)c1ccc(CSc2nc3ccccc3c(=O)n2-c2cccc(OC)c2)o1`, the Potency entry was “inactive”.
In the case of `Cc1ccc(Nc2c(O)nc[nH]c2=O)cc1C`, the Potency entry is “inactive”.
For `CN(C(=O)c1cccc(NC(=O)Cc2ccc(NC(=O)C3CCCN(C(=O)C4CCCC4)C3)cc2)c1)C1CCC1` (stereo not given), the re-replication activation is -19.7% [at 9.22 µM] (inactive).
For the molecule `COc1ccc(C(=O)CC(=O)C(=O)Nc2cc([N+](=O)[O-])ccc2OC)cc1`, the Potency entry is “inactive”.
As for `O=C(c1cccc(S(=O)(=O)N2CCCCCC2)c1)N1CCN(Cc2ccccc2)CC1`, the Potency entry is “inactive”.
`c1ccc(-c2cc3c(NCC4COc5ccccc5O4)ncnc3s2)cc1` (stereo not given): the Potency was 18.4 µM (active).
Regarding `CN(CC(=O)NCCc1ccc(S(N)(=O)=O)cc1)CC(=O)Nc1ccc(Cl)cc1`, the Potency result is “inactive”.
With `COc1ccc(C2/C(=C(/O)c3ccc4c(c3)CC(C)O4)C(=O)C(=O)N2Cc2ccncc2)cc1` (stereo not given), the Potency entry was “inactive”.
Regarding `Cc1nc(Cl)cc(N/N=C/c2ccccc2)n1`, the Potency entry is “inactive”.
On to `COc1ccc(CNC2CCCCC2)cc1`, for which the Potency result was “inactive”.
With `COc1cc(OC)cc(-c2c(C#Cc3ccsc3)c3cc(-c4ccc(SC)cc4)ccc3n2C)c1`, the Potency result was “inactive”.
In the case of `CCOc1ccc(NC(=O)CSc2nc3ccccc3c(=O)n2Cc2cccs2)cc1`, the Potency was 1.64 µM (active).
Turning to `CC(OC(=O)c1c(F)cccc1F)C(=O)NCCC1=CCCCC1` (stereo not given), the Potency entry is “inactive”.
Consider `COc1ccc(C)cc1NC(=O)CSc1cccc[n+]1[O-]`, for which the Potency entry is “inactive”.
On to `OCC1(CCOc2ccccc2)CCN(Cc2cn[nH]c2-c2ccccc2)CC1`, for which the Potency result is “inactive”.
With `O=C(O)c1cccc(N2C(=O)Nc3ccccc3N2O)c1`, the Potency entry was “inactive”.
As to `COc1cc(C(=O)OCc2cc(=O)n3ccsc3n2)ccc1OC(C)C`, the Potency result was “inactive”.
On the same count and under the same terms, the result for `COc1ccc(OC)c(NC(=O)c2sc3nc(C)cc(C)c3c2N)c1` reads 9.2 µM (active).
On the same count and under the same terms, the same measure for `Cc1cc(N2CCN(c3ccccc3)CC2)nc(N2CCOCC2)n1`: “inactive”; for `COCC(C)n1c(SCC(=O)NC2CCCCC2C)nc2ccccc2c1=O` (stereo not given): “inactive”; for `O=C(NCC(c1cccs1)N1CCOCC1)c1cc(-c2ccccn2)nc2ccccc12` (stereo not given): “inactive”.
On to `COc1cccc(OC)c1C(=O)Nc1sc2c(c1C(N)=O)CCCC2`, for which the Potency entry was “inactive”.
With `CCCCN(C)C(=O)C1CCN(Cc2ccccn2)CC1`, the re-replication activation is -0.529% [at 9.22 µM] (inactive).
For the molecule `COC(=O)COc1cccc2c(=O)n(CC(=O)NCc3ccccc3)ccc12`, the Potency is 2.59 µM (active).
As to `COc1cc(NC(=O)c2[nH]cnc2C(N)=O)cc(C(=O)Nc2cccc(C(F)(F)F)c2)c1`, the Potency entry is “inactive”.
Still for that read-out and setting: the same measure for `COc1ccc(C(=O)O)cc1S(=O)(=O)NC1CCN(Cc2ccccc2)CC1`: “inactive”.
With `CC(=O)Nc1ccc(OCC(=O)NCc2ccc(C)cc2)cc1`, the Potency result was “inactive”.
Consider `COc1ccc(CSc2nc(N3CCOCC3)c3c(c2C#N)CC(C)(C)OC3)cc1`, for which the Potency entry is “inactive”.
Take `O=C(Nc1cccc(Cl)c1N1CCOCC1)c1ccc2c(c1)OCCO2`: the Potency was 2.31 µM (active).
Take `CCCOc1ccc(Cn2ccnc2)cc1[N+](=O)[O-]`: the Potency result was “inactive”.
`CCCOc1ccc(C(=O)CCC(=O)OC(C)C(=O)Nc2ccc(NC(C)=O)cc2)cc1` (stereo not given): the Potency entry was “inactive”.
Take `CCOC(=O)CC(=O)CSc1nc(-c2ccccc2)cc(-c2ccc(Cl)cc2)c1C#N`: the Potency was 20.6 µM (active).
Same read-out and setting: the same measure for `NC(=O)C1CCN(C(=O)c2cc(S(=O)(=O)N3CCN(c4ccccc4)CC3)ccc2Cl)CC1`: “inactive”; for `COc1ccc(/C=C/C(=O)OCC(=O)NC2CCCCCC2)cc1OC`: “inactive”.
In the case of `Oc1ccc(Br)cc1/C=N/Nc1ccccn1`, the Potency is 9.2 µM (active).
Same read-out and setting: the result for `Cc1cc(C)n(-c2ccc(C(=O)O)cc2[N+](=O)[O-])n1` reads “inactive”.
With `COC(=O)C1=C(C)N(C)C(=S)NC1c1ccccc1` (stereo not given), the Potency entry was “inactive”.
Same read-out and setting: the same measure for `O=C(NC(Nc1nc2ccc([N+](=O)[O-])cc2s1)(C(F)(F)F)C(F)(F)F)c1ccccc1`: 20.6 µM (active); for `Cc1nnc(N/N=C/C2CC=CCC2)[nH]c1=O` (stereo not given): “inactive”.
On the same count and under the same terms, the same measure for `CCOC(=O)[C@@H]1[C@H]2COc3ccc(Br)cc3[C@H]2N2C(=O)N(c3ccc(C)cc3)C(=O)[C@@]12C`: “inactive”; for `CSCCC(NC(=O)COc1ccccc1)C(=O)N1CCN(c2cccc(C(F)(F)F)c2)CC1` (stereo not given): “inactive”.
In the case of `CC(=O)Nc1ccc(Nc2nc3c(S(=O)(=O)c4ccc(C)c(C)c4)nnn3c3ccccc23)cc1`, the Potency is 18.4 µM (active).
Still for that read-out and setting: the result for `COc1cc(S(=O)(=O)N2CCN(C(=O)C3CC3)CC2)ccc1NC(C)=O` reads “inactive”; that for `Cc1ccc(S(=O)(=O)N2CCN(C(=O)Cn3c(=O)cnc4ccccc43)CC2)c(C)c1`, “inactive”.
`COc1ccc(S(=O)(=O)N2C[C@H]3CON(C)[C@H]3C[C@H]2c2cccc(Br)c2)cc1`: the re-replication activation is -5.21% [at 9.22 µM] (inactive).
For the molecule `CN(C)CCCn1c(N)c(C#N)c2nc(C#N)c(C#N)nc21`, the Potency was 16.4 µM (active).
In the case of `Cc1ccc(S(=O)(=O)Nc2ccc(F)c(S(=O)(=O)N3CCOCC3)c2)cc1`, the Potency result was “inactive”.
In the case of `COc1ccc2sc(-c3ccc(S(C)(=O)=O)cc3)c(-c3ccc(C(N)=O)cc3)c2c1`, the Potency entry is “inactive”.
With `Cc1cccc(C)c1NC(=O)CN(C)C(=O)CCC(=O)c1ccccc1`, the Potency entry is “inactive”.
Regarding `O=C1N[C@@H](c2ccccc2)COC(=O)[C@H](Cc2ccc(F)cc2)C/C=C\C[C@@H]1CC(=O)N(CCO)Cc1ccccc1`, the Potency entry was “inactive”.
As to `COc1ccc(CC(=O)NC(C)c2ccc(Cl)c(Cl)c2)cc1S(=O)(=O)N1CCOCC1` (stereo not given), the Potency entry is “inactive”.
Same read-out and setting: the same measure for `CSc1ncccc1C(=O)NCC(c1ccco1)N1CCCCC1` (stereo not given): “inactive”; for `CCOc1ccc2nc(NCCNC(=O)C(C)(C)C)c(C)cc2c1`: “inactive”; for `C#CCNC(=O)C1=C[C@@H](c2ccccc2)[C@H](CCCO)[C@@H](OCC)O1`: 23.1 µM (active).
As to `C[C@@H]1CN([C@@H](C)CO)C(=O)c2cccc(NS(=O)(=O)c3ccc(F)cc3)c2O[C@H]1CN(C)C(=O)NC1CCCCC1`, the Potency entry was “inactive”.
`O=C(COC(=O)c1ccc([N+](=O)[O-])o1)NC12CC3CC(CC(C3)C1)C2`: the Potency entry is “inactive”.
With `O=C(COc1ccc(Cl)cc1)NCCC1=CCCCC1`, the Potency result is “inactive”.
As for `Cc1ccc(CN2CCC(n3nccc3NC(=O)CCCc3ccccc3)CC2)o1`, the Potency entry is “inactive”.
As for `O=C(OCC(=O)N1CCN(C(=O)c2ccco2)CC1)c1c(Cl)cccc1Cl`, the Potency entry is “inactive”.
As to `CCCCCCc1cc2cc(-c3nnc(-c4ccccc4)o3)c(=O)oc2cc1O`, the Potency is 3.55 µM (active).
As for `S=C(NCC1COc2ccccc2O1)Nc1ccc(Br)cc1` (stereo not given), the Potency result is “inactive”.
Take `O=C(CNC(=O)c1ccco1)NNC(=O)c1ccc(Br)cc1`: the Potency entry is “inactive”.
On to `CCOc1ccc(N(C(=O)c2snc(C(N)=O)c2N)C(C(=O)NCC2CCCO2)c2c[nH]c3ccccc23)cc1` (stereo not given), for which the Potency result is “inactive”.
For `CC(C)(C)OC(=O)C1=C(CO)CS[C@@H]2[C@H](NC(=O)Cc3ccccc3)C(=O)N12`, the Potency entry is “inactive”.
For `CC(=O)c1ccc2c(c1)c1ccccc1n2CC(C)C`, the Potency entry is “inactive”.
Consider `OCCN1CCN(CCO)C1=S`, for which the Potency result is “inactive”.
For `c1ccc2sc(NN=C3CCCC3)nc2c1`, the Potency entry was “inactive”.
Same read-out and setting: the same measure for `CSc1ncccc1C(=O)Nc1cccc(S(=O)(=O)N2CCOCC2)c1`: “inactive”; for `CC(C)(C)NS(=O)(=O)NC(=O)C1=C(N2CCCC2)COC1=O`: “inactive”; for `CNC[C@@H]1Oc2c(NS(C)(=O)=O)cccc2C(=O)N([C@@H](C)CO)C[C@H]1C`: “inactive”.
The same measure, in the same setting: the same measure for `CCc1ccc(C(=O)C(C)OC(=O)CN2C(=O)NC3(CCCC3)C2=O)cc1` (stereo not given): 3.26 µM (active).
Consider `Cc1ccccc1OC/C(O)=C(\C#N)c1nc2ccccc2[nH]1`, for which the Potency entry is “inactive”.
`Cc1cc(C)nc(N2CCC(C(=O)Nc3ccc4c(c3)OCCO4)CC2)n1`: the Potency result was “inactive”.
On the same count and under the same terms, the result for `O=C(O)C(c1cccs1)C1(O)CCCCC1` (stereo not given) reads “inactive”.
As for `COc1cc(/C=N/NC(=O)c2cc(-c3ccccc3C)nc3ccccc23)cc(OC)c1O`, the Potency entry is “inactive”.
In the case of `COc1ccc(C(C[N+](=O)[O-])n2nc(C)cc2C)cc1` (stereo not given), the Potency was 5.8 µM (active).
For `O=C(NCCCn1ccnc1)c1cc(-c2ccccc2)on1`, the Potency was 7.31 µM (active).
On the same count and under the same terms, the same measure for `C[n+]1cccc(C(=O)O)c1`: “inactive”; for `CNC(=S)NNC(=O)c1cccn(Cc2ccccc2)c1=O`: “inactive”.
For `NC(=O)c1c(NC(=O)c2ccccc2)sc2c1CCCC2`, the Potency entry was “inactive”.
In the case of `N#Cc1cc([N+](=O)[O-])ccc1NC(=O)COC(=O)c1cnccn1`, the Potency entry was “inactive”.
For `CN(C)/C=C/C(=O)c1cnc2sccn2c1=O`, the Potency result is “inactive”.
Regarding `Cc1ccc(O)c(-c2cc(C(=O)Nc3c(C)n(C)n(-c4ccccc4)c3=O)[nH]n2)c1`, the Potency is 0.058 µM (active).
As for `Cc1nc2ccccc2nc1N/N=C/c1ccc(O)cc1O`, the Potency is 1.64 µM (active).
Consider `O=C(c1cccnc1)N(Cc1ccccc1)C(=O)c1cccnc1`, for which the Potency result was “inactive”.
For `Cc1ccc(C2=Nc3c(ccc4ccccc34)C(c3ccncc3)=NN2)cc1`, the Potency is 18.4 µM (active).
In the case of `CCOC(=O)N(Cc1ccccc1)C1CC1`, the Potency result is “inactive”.
`O=C(CSc1cccc[n+]1[O-])c1ccc(-c2ccccc2)cc1`: the Potency is 2.82 µM (active).
Turning to `c1ccc(-n2nnnc2-c2cccnc2)cc1`, the Potency entry was “inactive”.
With `COc1ccc(-c2cc(C(F)(F)F)nc(NCc3cccnc3)n2)cc1`, the Potency result was “inactive”.
On to `COc1ccc(Cn2c(=S)[nH]c3cc(C(=O)NCCCN4CCOCC4)ccc3c2=O)cc1`, for which the Potency entry was “inactive”.
Take `COc1ccc(-c2csc(NC3OC(=O)c4ccccc43)n2)cc1` (stereo not given): the Potency result was “inactive”.
In the case of `O=C(CN1C(=O)C2C3CCC(C3)C2C1=O)Oc1ccc2ccccc2c1` (stereo not given), the Potency entry is “inactive”.
In the case of `Cn1nc(-c2ccccc2)c(CO)c1Sc1ccccc1`, the Potency result is “inactive”.
Turning to `Cc1cc(-c2n[nH]c(=S)n2/N=C/C(Br)=C/c2ccccc2)n[nH]1`, the Potency was 6.51 µM (active).
As for `Cc1cccc(C(=O)OCC(=O)NC(C)C2CC3CCC2C3)c1O` (stereo not given), the Potency entry was “inactive”.
As to `CC12CCC(C(=O)N(NC(=O)c3ccccc3O)C1=O)C2(C)C` (stereo not given), the Potency is 20.6 µM (active).
Regarding `COc1cc(C(=O)NC2CCN(C)CC2)ccc1Nc1ncc2c(n1)N(C1CCC(O)CC1)CCC(=O)N2C` (stereo not given), the Potency entry is “inactive”.
The same measure, in the same setting: the result for `Cc1ccc(CC(=O)Nc2ccc(S(=O)(=O)N3CCOCC3)cc2)cc1C` reads “inactive”.
